# Screening data as filed in PubChem.
# In the library only some 18% were active in any assay of this set; here they are far more common.
# IL-1B inflam inh – inhibitors of inflammasome signaling (IL-1 beta secretion); activity change, % at 57.5 µM; THP-1 LPS/ATP IL-1B secretion, AlphaLISA, 16 h; stronger effect = lower value; 4.7% of 360,000 active; in the data active means activity change below about -50%; inconclusive means mostly about -30% to -49%
#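 Secreted IL-1B measured by AlphaLISA bead assay after 16 h compound exposure of THP-1 cells; compounds (final up to 57.5 uM) added 1 h before LPS (250 ng/mL) and ATP (1.25 mM) stimulation; lower signal means less secretion.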
# TGFb inhibitor – blocks TGF-b signaling. 1.2% of 410,000 active. HepG2 CAGA-GFP TGF-b/SMAD3 reporter, GFP fluorescence, 18 h; TGF-beta stimulated, 500 pg/mL final. Potency, µM (titrated, usually from 46.1 µM), usual class: inhibitors. AID 588855; further: nearly all actives have a fitted effect of over 65% in size
#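 First, reporter cells (HEPG2 CAGA-GFP) rested 2 h at 37 degrees C. Next, compounds were pinned in and TGF-beta added to 500 pg/mL final. After 18 h, GFP was imaged per cell and summed per well.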
# DT40 TDP1 CPT – DT40-hTDP1 cell growth loss with CPT; Potency, µM (series often up to 46.2 µM), hits mostly inhibitors; AID 686979; chicken DT40 Tdp1-/-;hTDP1 cells + 20 nM CPT, ATP luminescence, 48 h; 12% of 420,000 active; further: nearly all actives have a fitted effect of over 55% in size
#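 Chicken DT40 Tdp1-/- cells stably complemented with human TDP1 were seeded at 400 cells/well in medium containing 20 nM camptothecin, exposed to pin-transferred compounds, and grown at 37 °C for at least 48 hr. Viability was read as ATP luminescence.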
# HepG2 viability – HepG2 cytotoxicity, counter-screen for TGF-b inhibitors | HepG2 CAGA-GFP viability, ATP luminescence, 18 h | Potency, µM (highest dose often 46.1 µM), actives largely listed as cytotoxic | 0.76% of 410,000 active
#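 CellTiter-Glo luminescence gave cytotoxicity after 18 hours at 37 degrees C. The cells were HepG2 CAGA-GFP in 1% FBS DMEM, stimulated with 500 pg/mL TGF-beta after compound addition. %Activity was normalised to no-cell wells (complete cell-killing) and DMSO (no toxicity), and curves were fitted and classified.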
# DT40 TDP1 no CPT – qHTS for Inhibitors of human tyrosyl-DNA phosphodiesterase 1 (TDP1): qHTS in cells in absence of CPT; DT40 Tdp1-/- hTDP1 cells, no CPT, ATP luminescence, 48 h; AID 686978, 2013; Potency, µM (top dose mostly 46.2 µM), usual class: inhibitors; 15% of 420,000 active; further: nearly all actives have a fitted effect of over 55% in size
#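 Camptothecin absent (DMSO only). Human TDP1-complemented DT40 knockout cells, 400 cells/well, 37 °C for minimum 48 hr; ATP measured via CellTiter-Glo, 30 min dark incubation, luminescence.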
# TDP1 inh – inhibitors of human tyrosyl-DNA phosphodiesterase TDP1; AID 485290; Potency, µM (titrated, usually from 130 µM), hits mostly inhibitors; recombinant TDP1, AlphaScreen DNA substrate cleavage; 0.28% of 350,000 active; Q9NUW8; further: nearly all actives have a fitted effect of over 40% in size
# Target sequence (Q9NUW8 whole entry, looked up): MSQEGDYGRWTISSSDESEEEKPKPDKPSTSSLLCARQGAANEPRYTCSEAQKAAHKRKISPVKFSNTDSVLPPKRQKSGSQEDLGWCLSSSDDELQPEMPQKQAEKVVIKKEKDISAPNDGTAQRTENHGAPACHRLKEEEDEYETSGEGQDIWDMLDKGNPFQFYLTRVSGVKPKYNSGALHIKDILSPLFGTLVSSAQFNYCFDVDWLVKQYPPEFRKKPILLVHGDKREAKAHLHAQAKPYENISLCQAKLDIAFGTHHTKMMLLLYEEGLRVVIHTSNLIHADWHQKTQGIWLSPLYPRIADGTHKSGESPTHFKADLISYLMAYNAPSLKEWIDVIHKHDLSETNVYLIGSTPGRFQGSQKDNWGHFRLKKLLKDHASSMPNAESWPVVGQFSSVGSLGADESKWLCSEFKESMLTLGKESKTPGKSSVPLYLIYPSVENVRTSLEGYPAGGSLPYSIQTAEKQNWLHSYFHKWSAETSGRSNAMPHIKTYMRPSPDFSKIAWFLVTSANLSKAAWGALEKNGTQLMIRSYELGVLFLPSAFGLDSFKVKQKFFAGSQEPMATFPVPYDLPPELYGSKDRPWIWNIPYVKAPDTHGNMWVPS
#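 Steps: enzyme plus compound, 15 min RT; add biotin/phosphotyrosine-FITC oligonucleotide (15 nM final), react 5 min; add donor/acceptor beads (10 ug/ml final), 10 min; read AlphaScreen. Tdp1 at 1 nM final.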
# A number is an active result; i = inactive; ? = inconclusive; nt = no result shown. Unless noted, the call rests on the fitted dose curve; in most records, active means well fitted curve in the direction sought with a large enough effect; inconclusive means small, poorly fitted or top-dose-only effect, or another doubt; inactive means no such curve, though single readings can be large; an effect the other way counts as inactive or inconclusive.
SMILES,IL-1B inflam inh,TGFb inhibitor,DT40 TDP1 CPT,HepG2 viability,DT40 TDP1 no CPT,TDP1 inh
CC(C)c1ccc(Nc2sc(C(=O)c3ccccc3)c(N)c2S(=O)(=O)c2ccccc2)cc1,nt,i,?,i,?,i
Cc1c(CC(=O)N2CCCCC2)c(=O)oc2c(C)c3occ(C(C)(C)C)c3cc12,nt,i,?,i,15µM,i
NC(Cc1ccc(C(F)(F)F)cc1)c1csc(NC(=O)NCCc2ccccc2)n1 (stereo not given),-101,14µM,12µM,11µM,13µM,nt
CC(C)CC(N)c1csc(Nc2ncccn2)n1 (stereo not given),i,11µM,9.2µM,i,6.5µM,nt
COc1ccccc1CNc1nc(C)c(C(=O)N(C)C)s1,i,i,?,i,?,i
Cc1ccc(C)c(CSc2c(C(C)C)cnc3c2c(=O)n(C)c(=O)n3C)c1,nt,i,18µM,i,?,i
CCCc1ccc(S(=O)(=O)N2CCC(c3nnc(-c4cccc(C)c4)o3)CC2)cc1,nt,?,5.2µM,i,4.6µM,i
Cc1cc(C)c(NC(=O)CN(C)C(=O)CNC(=O)c2cccs2)c(C)c1,i,i,i,i,i,i
COc1ccc(-c2nc3cc(C)c(Br)c(C)n3c2Cc2ccccc2)cc1OC,i,i,?,i,?,nt
CC(C)c1nc(SCC(=O)Nc2cccc(C(F)(F)F)c2)c2c(=O)n(C)c(=O)n(C)c2n1,i,i,4.6µM,i,3.7µM,i
O=C(NC1CC1)c1ccc(-c2ccc3nccn3c2)cc1,i,i,?,i,i,nt
Cc1ccnc(NC(=O)CCC(=O)c2cccs2)c1,i,i,i,i,i,nt
CCOC(=O)c1sc2nc(SCC(=O)N(CC)CC)n(CCCN3CCCC3=O)c(=O)c2c1C,?,i,18µM,i,i,i
CC(C)(C)Nc1nc2nonc2nc1NC(C)(C)C,-68,?,16µM,i,?,i
Cc1cccn2c(=O)c3cc(S(=O)(=O)c4ccccc4)c(=N)n(Cc4ccco4)c3nc12,i,i,i,i,i,i
CO[C@H]1CC[C@@]2(C)[C@@H](CC[C@@H]3[C@@H]2CC[C@@]2(C)[C@H]3C[C@H](C(=O)O)O[C@]23CCCO3)C1,i,i,i,16µM,i,i
COCCCn1cnc2c(c1=O)c1nc3ccccc3nc1n2-c1ccc(C)cc1,i,i,?,i,?,i
Cc1ccc(-c2nnc(Nc3cccc(C(F)(F)F)c3)c3ccccc23)cc1S(=O)(=O)N1CCOCC1,nt,?,9.2µM,i,8.2µM,i
CCN(c1cccc(C)c1)S(=O)(=O)c1ccc(N2CCCCS2(=O)=O)cc1,nt,?,13µM,i,23µM,i
CC[C@]12c3[nH]c4ccc(Cl)cc4c3CCN1C(=O)[C@@H](CC(=O)NCCC1=CCCCC1)C[C@@H]2C(=O)N1CCN(C(=O)c2ccco2)CC1,i,?,20.6µM,i,?,i
CC(=O)c1ccc(OCC(O)COc2ccc(C(C)=O)cc2)cc1,i,i,i,i,i,i
Cc1cc(C(=O)Nc2cccc(F)c2)c2c(C)nn(-c3cccc(Cl)c3C)c2n1,nt,i,?,i,?,i
Cc1ccc(NC(=O)CN(C)C(=O)COc2ccccc2-c2ccccc2)cc1,-65,i,i,i,15µM,i
CCCCCC[N+](C)(C)CCSSCC[N+](C)(C)CCCCCC,i,i,i,i,i,nt
CCOc1ccc(-n2c(CC)nc3c(cnn3-c3ccc(Cl)cc3)c2=O)cc1,nt,i,16µM,i,15µM,i
SMILES,IL-1B inflam inh,TGFb inhibitor,DT40 TDP1 CPT,HepG2 viability,DT40 TDP1 no CPT,TDP1 inh
CCOc1ccccc1NC(=O)C1CCN(S(=O)(=O)Cc2ccccc2)CC1,nt,i,i,i,i,i
CCOC(=O)C(C)Nc1ncnc2onc(C)c12 (stereo not given),nt,i,i,i,i,i
CCOc1ccc2[nH]c3c(N4CCc5ccccc5C4)ncnc3c2c1,nt,?,15µM,i,16µM,i
CCOC(=O)c1c(C)[nH]c2ccc3c(c12)CN1CCc2cc(OC)ccc2[C@@H]1O3,nt,nt,8.4µM,nt,7.5µM,i
OCCCN=c1cc(-c2ccccc2)oc2ccc(Cl)cc12,-102,i,?,i,18µM,i
CCOc1ccc(-n2cc(C(=O)Nc3cccc(C)n3)c3cc(OC)c(OC)cc3c2=O)cc1,i,i,?,i,26µM,nt
Cc1ccnn1CC(=O)N1CCOc2c(cc(-c3ncc(C(F)(F)F)cc3Cl)cc2OCC2CCCO2)C1 (stereo not given),nt,nt,i,nt,i,nt
O=C(NNC(=S)NC(=O)c1ccccc1Cl)c1cccc([N+](=O)[O-])c1,i,i,?,i,?,nt
c1ccc2c(c1)COC(CN1CCCCC1)OC2,i,i,i,i,i,i
COc1ccc(/C(C)=N/NC(=S)Nc2cc(C)ccc2C)cc1,i,?,23.1µM,i,23.1µM,i
COc1ccc(-c2cc(-c3nnc(COC(=O)C4CC4)o3)c3ccccc3n2)cc1OC,i,?,?,i,9.2µM,i
COc1ccc(C(C(=O)Nc2ccc3c(c2)OCCO3)n2c(=O)c(-c3ccco3)nc3ccccc32)cc1 (stereo not given),i,nt,11.6µM,nt,20.6µM,nt
Cc1nc(N2CCN(Cc3ccccc3)CC2)c(C#N)c2c1COC(C)(C)C2,i,i,?,i,26µM,i
CN(C(=O)c1cccc(NC(=O)Cc2ccc(NC(=O)C3CCN(C(=O)C4CCCCC4)CC3)cc2)c1)C1CCCC1,i,i,?,i,?,nt
CCCCCC1CCC(c2ccc(C(N)=O)cc2)CC1 (stereo not given),i,i,i,i,i,i
COc1ccc(Nc2cc(C(=O)NCCCN(C)Cc3ccccc3)c3ccccc3n2)cc1OC,nt,?,23.1µM,i,20.6µM,i
O=C(NCC(=O)N1CCCCC1)c1sc2ccccc2c1Cl,?,i,i,i,i,i
Cc1nc(-n2nc(C)c(Cc3ccc4c(c3)OCO4)c2C)sc1C(=O)Nc1cccc(Cl)c1,nt,i,?,i,16µM,i
Cc1ccc(CN2CCC(CNC(=O)Nc3cccc(C)c3C)C2)cc1 (stereo not given),nt,?,?,i,?,i
Cc1cc(C)cc(NC(=O)CCc2nnc3n(C)c(=O)c4sccc4n23)c1,nt,i,i,i,i,i
Cc1ccc(NC(=O)CN2C(=O)NC(Cc3c[nH]c4ccccc34)C2=O)cc1S(=O)(=O)N1CCCCC1 (stereo not given),?,10µM,21µM,i,21µM,i
